Screening results from PubChem BioAssay.
MITF inh: human MITF inhibition, primary screen | O75030 | AlphaScreen MITF homodimerization, bead proximity signal | 0.91% of 650,000 active | inhibition, % at 2.6 µM; in the data active = inhibition above about 50%;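 also: 0% = vehicle wells with protein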
GPR151 activ: activators of human GPR151; activation, % at 11.2 µM; PathHunter beta-arrestin GPR151 cells, luminescence; Q8TDV0; 1% of 650,000 active; in the data active = activation above about 4.9%;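 also: 0% = median of compound wells and 100% = cells with positive control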
Target sequence (Q8TDV0 whole entry, looked up): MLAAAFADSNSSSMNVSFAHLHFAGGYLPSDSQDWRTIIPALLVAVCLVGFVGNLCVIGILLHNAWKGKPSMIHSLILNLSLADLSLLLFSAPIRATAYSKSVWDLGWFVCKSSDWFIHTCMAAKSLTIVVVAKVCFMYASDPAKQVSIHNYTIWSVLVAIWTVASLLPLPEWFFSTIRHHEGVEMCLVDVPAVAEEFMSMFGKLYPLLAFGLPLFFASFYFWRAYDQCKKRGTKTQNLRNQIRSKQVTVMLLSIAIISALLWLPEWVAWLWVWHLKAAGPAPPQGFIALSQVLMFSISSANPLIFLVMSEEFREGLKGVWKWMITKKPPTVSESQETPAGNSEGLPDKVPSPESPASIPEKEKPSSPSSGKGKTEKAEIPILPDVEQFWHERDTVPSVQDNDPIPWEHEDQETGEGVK
FBW7 activator: activators of human E3 ligase FBW7; Q969H0; AlphaScreen FBW7–phospho-cyclin E peptide binding, activator screen; normalized activity (activation), % at 26.1 µM; 0.13% of 650,000 active; AID 1259310; in the data active = normalized activity above about 1.9%;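 also: purified mutant Fbw7 with reduced substrate affinity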
TEAD-YAP block: TEAD-YAP interaction inhibition | inhibition, % at 9.12 µM | 1.4% of 640,000 active | HEK-TIYL cells, TEAD-Gal4/YAP UAS-luciferase luminescence; in the data active = inhibition above about 32%;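 also: 0% = median of test compound wells and 100% = reference inhibitor wells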
* hit, by the source's call; ! = not confirmed by another sample. Most compounds without a hit are left out; they make up all but 3.4% or so of the library.

SMILES	MITF inh	GPR151 activ	FBW7 activator	TEAD-YAP block
COc1ccc(-c2nc(C(N)=O)c3[nH]c(=O)n(-c4ccc(C)cc4)c3n2)cc1O	-6.4	0.3	-0.3	67.2*
O=C(Nc1ccc(Br)cc1)c1ccc(F)c(S(=O)(=O)NCc2cccs2)c1	7.4	0.1	0.3	60.4*
Cc1occc1-c1nn(CC(=O)N(C)C2CCCCC2)c(=O)o1	-4.8	1.2	-0.3	5.5
COCCNC(=O)CC(=O)N/N=C/c1ccccc1O	16.7	0.4	-1.6	0.1
COc1ccccc1N1CCN(C(=O)CS(=O)(=O)Cc2ccccc2)CC1	-0.8	-1.1	-0.1	-3.1
CCCCC(=O)NC(c1ccc(OC)cc1)c1ccc2cccnc2c1O (centres undefined)	41.1	-0.3	-1.7	80.3*
O=C(COc1ccc(Cl)cc1Cl)Nc1ccccc1	6.3	1.2	0.1	36.3*
O=C(CSc1nnc(CNC(=O)c2ccccc2)o1)Nc1ccc(Cl)c(Cl)c1	13.8	1.4	0.5	4.9
CCCCN(CC)S(=O)(=O)c1ccccc1	-26.5	-0.8	0.1	0.3
COc1ccc(/C=N/Nc2nnc(C)c(=O)[nH]2)cc1	-11.1	-1.3	-0.4	-5.0
CCc1nc2scc(-c3ccc(Br)cc3)c2c(=O)o1	-3.5	-0.5	-0.3	0.4
COc1ccc(Cl)c2sc(NC(=O)c3ccco3)nc12	0.2	2.6	2.1*	4.5
CN=c1scc(-c2ccc(C)c(C)c2)n1/N=C/c1ccc(O)c(O)c1O	20.7	-1.8	-0.7	70.1*
Cc1c(C(=O)O)ccc2c1N[C@@H](c1cccc(Cl)c1)[C@H]1CC=C[C@@H]21	76.5*	-0.2	-0.6	-0.5
Cc1ccc(S(=O)(=O)N2CCCCC2CCNC(=O)C(=O)NCc2cccs2)cc1 (centres undefined)	9.1	0.0	0.8	48.4*
CC1=NN(c2ccccc2)C(=O)C1C(=O)c1ccc(Br)cc1 (centres undefined)	0.8	-0.6	0.0	37.2*
COc1cc(/C=N/NC(=O)c2ccccc2NC(=O)c2ccc([N+](=O)[O-])cc2)ccc1O	-9.9	-1.7	-0.1	71.6*
S=c1[nH]c2cc(Cl)ccc2n1C1CCCCC1	-7.7	-1.1	3.1*	2.0
Clc1cccc(OCCn2cncn2)c1	-5.5	-0.6	-0.1	-6.0
Cc1ccc(-c2nc3ncccc3o2)cc1NC(=S)NC(=O)c1ccccc1C	13.3	0.1	0.4	13.4
Cc1nc(SCC(=O)NC2CCCC2)c2c(=O)n(C)c(=O)n(C)c2n1	8.4	-0.9	0.1	6.7
Cc1ccc(Cn2c(-c3nonc3N)nc3ccccc32)cc1	-3.6	0.0	-0.1	-8.6
CC(=O)c1cccc(NC(=O)N2CCN(C/C=C/c3ccccc3)CC2)c1	-4.0	-0.3	0.2	2.4
Cn1c(-c2ccccc2)cn2cc(-c3ccc(F)cc3)nc12	6.2	-5.0	-0.5	97.0*
CCC1(C)Nc2ccccc2C(=O)N1O (centres undefined)	7.6	-0.2	0.2	-3.3
SMILES	MITF inh	GPR151 activ	FBW7 activator	TEAD-YAP block
CC1=NN(c2ccc(C)c(C)c2)C(=O)/C1=C/c1ccc(-c2ccc3c(c2)C(=O)OC3)o1	-3.4	0.0	0.0	4.0
COc1cc(NC(=O)c2cccc(-c3ccc(N4CCOCC4)nc3)n2)cc(OC)c1OC	18.1	2.1	0.1	34.2*
Cc1nc2sccn2c(=O)c1S(=O)(=O)N1CCCc2ccccc21	-16.3	-0.1	-0.1	10.4
Brc1cccc(C2Nc3cccc4cccc(c34)N2)c1	-3.9	0.1	0.8	-10.9
CC(=O)Oc1cc(OC(C)=O)c2c(=O)c(-c3ccc4c(c3)OCCCO4)coc2c1	3.4	-0.5	0.0	69.5*
Cc1ccc(NC(=O)c2cc3nc(-c4ccco4)cc(C(F)(F)F)n3n2)cc1C	4.3	1.0	0.0	6.5
CCOC(=O)c1[nH]c(C)c(C(=O)c2ccccc2)c1C	6.9	1.7	0.0	48.0*
O=c1[nH]c(=O)n(-c2ccccc2Cl)c(O)c1/C=C1\C=CC=N1	11.0	-1.2	-0.2	61.4*
CCNc1nsc(C(=O)c2ccc(Cl)cc2)c1N	-3.7	0.0	-0.1	-16.6
CCN(CC)C1=CC(=[N+]2CCCC2)CC(C)(C)C1	9.6	1.3	0.1	60.1*
CCN(CC)S(=O)(=O)c1ccc(OC)c(NC(=O)C(Cl)(Cl)Cl)c1	-0.5	0.3	-0.2	-2.5
O=[N+]([O-])c1ccc(/C=N\NC(=S)Nc2ccccc2)cc1	1.9	1.3	-0.1	-12.9
Oc1ccc(Cl)c(C(Nc2ccccn2)c2ccc3cccnc3c2O)c1 (centres undefined)	5.8	0.5	-0.5	81.3*
Cn1c(/C=N/Nc2nc3ccccc3[nH]2)nc2ccccc21	-23.6	-1.2	-0.1	39.5*
COc1cc(Cc2nc3cc(C)c(C)cc3[nH]c2=O)cc(OC)c1OC	4.0	-0.6	0.1	54.6*
Cc1nc(-c2cccs2)c(CCC(=O)N2CCOCC2)s1	4.0	0.5	0.0	-7.7
Nc1nc(SCc2ccc(F)cc2)n[nH]1	-3.0	-0.7	-0.2	0.3
CCOc1cc2sc(N3CCC(C(=O)O)CC3)nc2cc1Br	1.1	1.9	0.0	47.3*
COc1c([N+](=O)[O-])c(=O)oc2ccc([N+](=O)[O-])cc12	7.2	-1.7	-0.1	-1.9
Cc1ccc(NC2CC(=O)N(CCc3ccccc3)C2=O)cc1 (centres undefined)	9.5	0.7	-0.1	-15.0
CCOC(=O)CN1CCN(c2ccc(-c3cccc(OC)c3)cn2)CC1	2.9	-0.2	0.4	71.4*
CCOCCCNC1CCN(c2nc(C)c3cc(OC)ccc3n2)CC1	-4.8	0.6	0.2	48.7*
O=C(Nc1cccc(O)c1)c1cc(-c2ccc3c(c2)OCO3)on1	-1.2	-5.5	-0.1	97.2*
COc1ccccc1C(=O)N/N=C(\C)c1cccnc1	-9.3	-0.7	0.0	-52.3
O=C(Cc1cn2ccsc2n1)N/N=C/c1ccc(O)c(O)c1O	78.5*	-0.1	-1.1	-4.0
SMILES	MITF inh	GPR151 activ	FBW7 activator	TEAD-YAP block
O=C(/C=C/Nc1cccc(O)c1)c1ccc(Cl)cc1	4.9	-0.7	0.2	96.8*
CCc1ccccc1NC(=S)N(Cc1cccs1)C1CCCCC1	-1.7	1.5	0.1	-5.4
C=CCN=c1scc(-c2ccco2)n1/N=C/c1ccc(O)c(O)c1O	2.8	-0.9	-0.6	54.8*
O=C(CCn1c(=S)[nH]c2cc3c(cc2c1=O)OCO3)NCc1cccc(Cl)c1	5.0	-1.1	0.2	-0.7
Cc1cc(=O)[nH]c(NC2CCCCC2)n1	10.2	2.0	-0.1	8.7
O=C(C1CCN(Cc2ccccc2O)CC1)N1CCCCC1	52.4*	-1.3	0.3	0.0
Cc1cc(C)n2c(SCCNCCO)nnc2n1	27.1	1.2	0.0	5.5
CCCOc1ccc(NC(=O)CC2C(=O)N(c3ccc(Cl)cc3)C(=S)N2CCCN2CCN(CC)CC2)cc1 (centres undefined)	-8.6	0.3	0.1	-7.5
CCOC(=O)c1ccc(NC(=O)/C(=C\c2ccco2)NC(=O)c2ccccc2)cc1	-2.5	1.0	-0.3	5.7
